# Experimental data as given in PubChem BioAssay (EPA / NIEHS).
# Where “and” joins values, the source holds several entries; their conditions need not be identical. Equal entries are not always repeated. Some structures have more than one record in an assay (separate samples or runs), and their calls can disagree. Calls of active or inactive are those of the source. The calls were made as follows: active = hit-call score of the fitted dose curve at least 0.9, where 1 is the maximum; inactive = score below 0.9.
# What was measured:
# [1] = read-out: Decorin, DCN (gene 1634); test: BSK_MyoF_Decorin: BioMAP Diversity Plus: MyoF Assay for Decorin Biomarker Activity (AID 2284265); conditions: primary human lung fibroblasts
# Outline: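 Compound is added to lung fibroblast cultures; cells incubate 24 h; decorin is then measured by ELISA; the response is analysed upward against DMSO controls.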
# [2] = BSK_MyoF_SRB: Viability Assessment in the BioMAP Diversity Plus: MyoF Assay (AID 2284267); conditions: primary human lung fibroblasts;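 also: total protein by SRB absorbance in parallel cultures as cytotoxicity measure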
# Outline: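 Human lung fibroblasts, 24 h after chemical dosing; total protein measured by 0.1% sulforhodamine B staining after 10% TCA fixation, read at 560 nm, fitted relative to DMSO baseline.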
# [3] = read-out: Matrix Metallopeptidase 1 (MMP1), MMP1 (gene 4312); test: BSK_MyoF_MMP1: BioMAP Diversity Plus: MyoF Assay for Matrix Metallopeptidase 1 (MMP1) Biomarker Activity (AID 2284268); conditions: primary human lung fibroblasts
# Outline: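 Lung fibroblast cultures were dosed with test chemicals and, after 24 h, MMP1 levels were measured by ELISA; responses were referenced to DMSO and analysed for increases.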
# [4] = read-out: TIMP metallopeptidase inhibitor 1 (TIMP1), TIMP1 (gene 7076); test: BSK_MyoF_TIMP1: BioMAP Diversity Plus: MyoF Assay for TIMP metallopeptidase inhibitor 1 (TIMP1) Biomarker Activity (AID 2284269); conditions: primary human lung fibroblasts
# Outline: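 TIMP-1 levels were determined by ELISA in human lung fibroblasts treated for 24 h. DMSO served as negative control and baseline for upward curve fitting.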
# [5] = read-out: CD90, THY1 (gene 7070); test: BSK_BF4T_CD90: BioMAP Diversity Plus: BF4T Assay for CD90 Biomarker Activity (AID 2284262); conditions: primary human bronchial epithelial cells with fibroblasts
# Outline: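 Co-culture of human bronchial epithelial cells and dermal fibroblasts, 24 h compound exposure. Cell-surface CD90 measured by ELISA relative to DMSO; parallel SRB total-protein staining for cytotoxicity.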
# [6] = read-out: Interleukin-8 (IL8), CXCL8 (gene 3576); test: BSK_BF4T_IL8: BioMAP Diversity Plus: BF4T Assay for Interleukin-8 (IL8) Biomarker Activity (AID 2284263); conditions: primary human bronchial epithelial cells with fibroblasts
# Outline: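 Human bronchial epithelial cells with dermal fibroblasts co-culture; IL-8 measured by ELISA 24 hours after dosing, fitted vs DMSO. Cytotoxicity tracked in parallel cultures by SRB total-protein staining.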
# [7] = read-out: Interleukin-1 alpha (IL1a), IL1A (gene 3552); test: BSK_BF4T_IL1a: BioMAP Diversity Plus: BF4T Assay for Interleukin-1 alpha (IL1a) Biomarker Activity (AID 2284264); conditions: primary human bronchial epithelial cells with fibroblasts
# Outline: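 Human bronchial epithelial cells co-cultured with dermal fibroblasts, dosed and read at 24 h. Secreted/surface IL-1α quantified by ELISA; gain-of-signal fitted relative to DMSO baseline. Parallel SRB total-protein staining tracked cytotoxicity.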
# [8] = read-out: KRT18 (gene 3875); test: BSK_BF4T_Keratin818: BioMAP Diversity Plus: BF4T Assay for Keratin 818 Biomarker Activity (AID 2284266); conditions: primary human bronchial epithelial cells with fibroblasts
# Outline: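 Co-culture of human bronchial epithelial cells and dermal fibroblasts, chemical exposure 24 h. Keratin 8/18 measured by ELISA; positive-direction fit vs DMSO. SRB total protein run in parallel cultures for cytotoxicity.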
# [9] = read-out: Matrix Metallopeptidase 1 (MMP1), MMP1 (gene 4312); test: BSK_BF4T_MMP1: BioMAP Diversity Plus: BF4T Assay for Matrix Metallopeptidase 1 (MMP1) Biomarker Activity (AID 2284270); conditions: primary human bronchial epithelial cells with fibroblasts
# Outline: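 Co-culture of human bronchial epithelial cells and dermal fibroblasts; MMP-1 levels measured by ELISA 24 hours after chemical dosing, relative to DMSO. Cytotoxicity checked in parallel cultures by SRB total-protein staining.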
# [10] = read-out: Matrix Metallopeptidase 3 (MMP3), MMP3 (gene 4314); test: BSK_BF4T_MMP3: BioMAP Diversity Plus: BF4T Assay for Matrix Metallopeptidase 3 (MMP3) Biomarker Activity (AID 2284271); conditions: primary human bronchial epithelial cells with fibroblasts
# Outline: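 Co-culture of human bronchial epithelial cells and dermal fibroblasts dosed 24 h; MMP-3 measured by ELISA, positive-direction fit versus DMSO. Cytotoxicity tracked by SRB total-protein staining (560 nm) in parallel cultures.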
# [11] = read-out: Tissue plasminogen activator (tPA), PLAT (gene 5327); test: BSK_BF4T_tPA: BioMAP Diversity Plus: BF4T Assay for Tissue plasminogen activator (tPA) Biomarker Activity (AID 2284272); conditions: primary human bronchial epithelial cells with fibroblasts
# Outline: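 tPA level quantified by ELISA at 24 h post-treatment in bronchial epithelial/dermal fibroblast co-cultures, gain of signal scored against DMSO baseline. Parallel cultures stained with 0.1% SRB (560 nm) to flag overt cytotoxicity.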
# [12] = read-out: Plasminogen Activator Inhibitor-1 (PAI1), SERPINE1 (gene 5054); test: BSK_BF4T_PAI1: BioMAP Diversity Plus: BF4T Assay for Plasminogen Activator Inhibitor-1 (PAI1) Biomarker Activity (AID 2284273); conditions: primary human bronchial epithelial cells with fibroblasts
# Outline: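 Co-culture of human bronchial epithelial cells and dermal fibroblasts exposed to compound for 24 h. PAI-1 measured by ELISA; activity fitted in positive direction versus DMSO. Parallel SRB staining assessed overt cytotoxicity.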
# [13] = BSK_BF4T_SRB: Viability Assessment in the BioMAP Diversity Plus: BF4T Assay (AID 2284274); conditions: primary human bronchial epithelial cells with fibroblasts
# Outline: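 Co-culture of human bronchial epithelial cells and dermal fibroblasts (BioMAP BF4T) exposed 24 h. Total protein by sulforhodamine B staining (0.1% SRB after 10% TCA fixation, 560 nm) in parallel cultures; fitted vs DMSO.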
# [14] = read-out: urokinase Plasminogen Activator (uPA), PLAU (gene 5328); test: BSK_BF4T_uPA: BioMAP Diversity Plus: BF4T Assay for urokinase Plasminogen Activator (uPA) Biomarker Activity (AID 2284275); conditions: primary human bronchial epithelial cells with fibroblasts
# Outline: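 Co-culture of human bronchial epithelial cells and dermal fibroblasts; uPA quantified by ELISA 24 hours after dosing, fitted relative to DMSO. Parallel SRB total-protein staining assessed overt cytotoxicity.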
# [15] = read-out: Matrix Metallopeptidase 9 (MMP9), MMP9 (gene 4318); test: BSK_BF4T_MMP9: BioMAP Diversity Plus: BF4T Assay for Matrix Metallopeptidase 9 (MMP9) Biomarker Activity (AID 2284276); conditions: primary human bronchial epithelial cells with fibroblasts
# Outline: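 Co-culture of human bronchial epithelial cells and dermal fibroblasts dosed for 24 h; MMP-9 quantified by ELISA and fitted upward versus DMSO. Cytotoxicity monitored in parallel cultures by SRB total-protein staining at the biomarker time point.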
# [16] = read-out: Interleukin-8 (IL8), CXCL8 (gene 3576); test: BSK_IMphg_IL8: BioMAP Diversity Plus: IMphg Assay for Interleukin-8 (IL8) Biomarker Activity (AID 2284277); conditions: primary human endothelial cells with macrophages
# Outline: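 Co-culture of human venular endothelial cells and macrophages exposed to chemicals for 24 h; IL-8 quantified by ELISA and compared against the DMSO baseline, with SRB total-protein staining in parallel cultures for cytotoxicity.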
# [17] = read-out: Intercellular Adhesion Molecule 1 (ICAM1), ICAM1 (gene 3383); test: BSK_BE3C_ICAM1: BioMAP Diversity Plus: BE3C Assay for Intercellular Adhesion Molecule 1 (ICAM1) Biomarker Activity (AID 2284278); conditions: primary human bronchial epithelial cells;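 as to outcome: cell-surface ICAM-1 protein level quantified by ELISA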
# Outline: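 Primary human bronchial epithelial cells in BE3C system, 24 h after chemical dosing; cell-surface ICAM-1 measured by ELISA relative to DMSO. Parallel SRB staining (0.1% SRB after 10% TCA fixation, read at 560 nm) assessed cytotoxicity.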
# [18] = read-out: Interferon-inducible T-cell alpha chemoattractant (ITAC), CXCL11 (gene 6373); test: BSK_BE3C_ITAC: BioMAP Diversity Plus: BE3C Assay for Interferon-inducible T-cell alpha chemoattractant (ITAC) Biomarker Activity (AID 2284279); conditions: primary human bronchial epithelial cells
# Outline: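 The assay measures I-TAC levels by ELISA in human primary bronchial epithelial cell cultures 24 hours after chemical treatment. Values reflect signal increase over the DMSO baseline.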
# [19] = read-out: Interleukin-8 (IL8), CXCL8 (gene 3576); test: BSK_BE3C_IL8: BioMAP Diversity Plus: BE3C Assay for Interleukin-8 (IL8) Biomarker Activity (AID 2284280); conditions: primary human bronchial epithelial cells
# Outline: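 Primary human bronchial epithelial cells (BE3C system) exposed 24 h; IL-8 measured by ELISA and fitted in positive direction versus DMSO. Overt cytotoxicity assessed by SRB total-protein staining in parallel cultures.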
# [20] = read-out: Epidermal growth factor receptor (EGFR), EGFR (gene 1956); test: BSK_BE3C_EGFR: BioMAP Diversity Plus: BE3C Assay for Epidermal growth factor receptor (EGFR) Biomarker Activity (AID 2284281); conditions: primary human bronchial epithelial cells
# Outline: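 Human primary bronchial epithelial cells (BE3C system) dosed with chemicals; EGFR measured by ELISA at 24 h, fitted in the positive direction relative to DMSO. Cytotoxicity tracked in parallel cultures by SRB total-protein staining.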
smiles,measurement,setting,value
ClC1C(Cl)C(Cl)C(Cl)C(Cl)C1Cl (configuration not stated),outcome,[1],inactive
same,AC50,[2],18.6 µM (active) and 726 nM (active)
same,outcome,[2],inactive
same,AC50,[3],8.25 µM (active) and 6.92 µM (active) and 292 nM (active)
same,outcome,[4],inactive
O=S(=O)(O)C(F)(F)C(F)(F)C(F)(F)C(F)(F)C(F)(F)C(F)(F)C(F)(F)C(F)(F)F,outcome,[5],inactive
same,outcome,[6],inactive
same,outcome,[7],inactive
same,outcome,[1],inactive
same,outcome,[8],inactive
same,outcome,[2],inactive
same,outcome,[3],inactive
same,outcome,[4],inactive
same,outcome,[9],inactive
same,AC50,[10],14.7 µM (active)
same,outcome,[10],inactive
same,outcome,[11],inactive
same,outcome,[12],inactive
same,outcome,[13],inactive
same,outcome,[14],inactive
same,AC50,[15],17.1 µM (active)
same,outcome,[15],inactive
same,outcome,[16],inactive
same,AC50,[17],49.3 µM (active) and 53.4 µM (active)
same,outcome,[17],inactive
same,AC50,[18],40.8 µM (active) [middle of 4 runs]
same,AC50,[19],30 µM (active) and 7.03 µM (active) and 2.79 µM (active)
same,outcome,[19],inactive
same,AC50,[20],16.5 µM (active) and 11.6 µM (active) and 13.2 µM (active)
same,outcome,[20],inactive
O=C(O)C(F)(F)C(F)(F)C(F)(F)C(F)(F)C(F)(F)C(F)(F)C(F)(F)F,outcome,[5],inactive
same,outcome,[6],inactive
same,outcome,[7],inactive
same,outcome,[1],inactive
same,outcome,[8],inactive
same,outcome,[2],inactive
same,outcome,[3],inactive
same,outcome,[4],inactive
same,outcome,[9],inactive
same,outcome,[10],inactive
same,AC50,[11],30 µM (active) and 1.85 µM (active)
same,outcome,[11],inactive
same,outcome,[12],inactive
same,outcome,[13],inactive
same,outcome,[14],inactive
same,outcome,[15],inactive
same,AC50,[16],20.5 µM (active) and 20.3 µM (active) and 25.2 µM (active)
same,outcome,[16],inactive
same,outcome,[17],inactive
same,outcome,[18],inactive
same,outcome,[19],inactive
same,outcome,[20],inactive
